Screening data: PubChem, several laboratories
Shown are actives, neighbours in structure and some others; about 4.6% of the full set was active somewhere.
TIM10 inh: TIM10 yeast growth inhibition; S. cerevisiae TIM10 strain growth, BacTiter-Glo luminescence, 24 h; inhibition, % at 10 µM; actives 1.4% (n = 330,000);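 active = inhibition of 40% or more at the single tested concentration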;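 also: wild-type TIM10 isogenic control strain grown at permissive 25 °C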
tim10-1 inh: tim10-1 yeast growth inhibition | inhibition, % at 20 µM | S. cerevisiae tim10-1 ts strain growth, BacTiter-Glo, 24 h | actives 2.2% (n = 330,000) | AID 463190;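 active = inhibition of at least 40%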;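 also: mutant grown at 25 °C; 0% = DMSO wells with yeast and 100% = wells holding no yeast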
SKKanGAS inh: SKKanGAS growth inhibition; S. pyogenes SKKanGAS, kanamycin growth, BacTiter-Glo, 6 h; actives 1.3% (n = 300,000); inhibition, % at 7.5 µM;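 active = mean replicate score, as percent of positive control median, at least 50; inconclusive = mean below 50 but one replicate at or above 50; inactive = mean and every replicate below 50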;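 also: strain carries kanamycin resistance gene driven by streptokinase promoter and grows in 40 µg/ml kanamycin; loss of luminescence reflects streptokinase promoter inhibition or plain growth inhibition; 0% = median of DMSO wells and 100% = positive control at its reference dose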
NALP3 yeast inh: NALP3 inhibition in yeast. Yeast reconstituted NLRP3/ASC/caspase-1, beta-gal luminescence, 24 h. inhibition, % at 10 µM. actives 0.39% (n = 330,000);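 active = inhibition of 50% or more; inactive = inhibition below 50%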;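 also: plate controls were induced DMSO wells for no effect and uninduced yeast grown without galactose for full effect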
tim23-1 inh: growth inhibitors of tim23-1 mutant yeast | actives 1.3% (n = 330,000) | AID 463212 | inhibition, % at 20 µM | S. cerevisiae tim23-1 growth, BacTiter-Glo luminescence, 24 h;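 active = growth inhibition of the mutant yeast at or above 50%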;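 also: temperature-sensitive mutant grown at 25 °C; plate controls were DMSO-treated mutant yeast for no effect and medium wells lacking yeast for full effect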
PfHsp90 set2: inhibits growth of yeast expressing Plasmodium falciparum Hsp90; AID 504621; actives 0.32% (n = 310,000); S. cerevisiae expressing PfHsp90, BacTiter-Glo ATP, 48 h; yeast lacking PDR1 and PDR3 efflux regulators; inhibition, % at 9.4 µM;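 active = every replicate shows inhibition above about 80%, whatever the replicate mean, limit read from the data; inconclusive = mean inhibition reaches the set limit but some replicate falls short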;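 also: 0% = DMSO neutral controls and 100% = 20 µM radicicol positive controls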
NALP3 yeast conf: NALP3 inhibition confirmation in yeast | shares compounds with NALP3 yeast inh | yeast expressing human NALP3, luminescence | inhibition, % at 10 µM | actives 81% (n = 1,300) | AID 435006; in the data active = inhibition above about 48%
Casp1 ASC ctr: active in yeast caspase-1-ASC counter-screen for NALP3 inhibitors | shares compounds with NALP3 yeast inh | yeast expressing Caspase-1-ASC, luminescence counter screen | inhibition, % at 10 µM | actives 66% (n = 1,000) | AID 488784
NALP3 retest: yeast NALP3 inhibition, confirmed on retest. shares compounds with NALP3 yeast inh. yeast expressing human NALP3, luminescence read-out. inhibition, % at 10 µM. actives 53% (n = 1,000). AID 488794
The depositor's hits bear a star; ? = inconclusive; · = no result given. Rule as the data show it, unless noted: active = inhibition above about 50%; inactive = the rest.

SMILES | TIM10 inh | tim10-1 inh | SKKanGAS inh | NALP3 yeast inh | tim23-1 inh | PfHsp90 set2 | NALP3 yeast conf | Casp1 ASC ctr | NALP3 retest
O=C1CNC(=S)N1c1nc2ccccc2s1 | 21.1 | -11.5 | 28.8 | 53.6* | 43.2 | 3.5 | 62.5* | 53.7* | 59.0*
O=c1c2cc(Br)ccc2nc(-c2ccc([N+](=O)[O-])cc2)n1O | -8.9 | 17.3 | 15.5 | 52.9* | 46.7 | 1.8 | 78.6* | 46.5 | 62.1*
O=C1NC2(CCCCCC2)N=C1c1ccc(Br)cc1 | 1.8 | 18.9 | -9.0 | -4.1 | 9.8 | 8.2 | · | · | ·
CCCCCc1nnc(NC(=O)OCCC)s1 | 17.9 | 24.2 | 0.9 | 53.9* | 31.5 | 15.5 | 72.8* | 56.6* | 47.5
Cc1nn(-c2ccc(Cl)cc2)c(Cl)c1/C=C(\C#N)C(N)=O | 18.5 | 26.3 | -1.9 | 13.4 | 47.6 | -93.2 | · | · | ·
Cc1ccc(-c2nc3ccccc3[nH]2)cc1NC(=O)c1ccc2c(c1)OCO2 | -24.8 | -24.7 | 3.7 | 59.8* | -10.3 | -3.1 | 59.3* | 55.8* | 59.0*
c1ccc2oc(SCc3cn4ccccc4n3)nc2c1 | 5.1 | 17.4 | -5.0 | 55.7* | 38.7 | -9.0 | 68.5* | 69.2* | 53.2*
Cc1cccc(C(=O)Nc2scc(-c3ccc(Br)cc3)c2C(=O)O)c1 | 3.9 | 12.0 | 89.4* | 61.0* | 42.8 | -15.8 | 61.2* | 13.1 | 25.9
CN(Cc1ccon1)C(=O)C1CCC(=O)N(Cc2ccc(Cl)cc2)C1 (centres undefined) | 7.5 | 1.5 | -0.6 | 22.6 | 0.0 | 2.1 | · | · | ·
CNC(=S)N/N=C(\C)c1ccccc1 | 17.8 | 22.0 | -2.6 | 5.9 | 16.2 | -6.8 | · | · | ·
O=C(Nc1ncccc1O)c1cccc(S(=O)(=O)N2CCc3ccccc32)c1 | 24.2 | 33.1 | 1.8 | 6.1 | 31.5 | -8.7 | · | · | ·
CCOC(=O)C1Cn2c(nc3c(c2=O)C2(CCCC2)Cc2ccccc2-3)S1 (centres undefined) | 14.8 | 31.5 | · | 2.2 | 36.5 | -10.0 | · | · | ·
C[C@H](NC(=O)c1[nH]cnc1C(=O)Nc1ccc(Cl)cc1)C(=O)OC(C)(C)C | 10.7 | 16.6 | 23.5 | 58.4* | 37.1 | -29.1 | 65.4* | 30.1 | 24.6
O=C(COc1ccc(Cl)cc1)Nc1cccc(-c2ccc(N3CCOCC3)nn2)c1 | -0.6 | -12.2 | 43.2 | 61.3* | -4.9 | 19.8 | 75.0* | 49.0 | 45.5
CCOC(=O)c1cnn(-c2cccc(Cl)c2)c1N | -14.2 | -10.8 | -2.9 | 55.9* | -9.3 | -3.5 | 73.2* | 52.8* | 31.7
CSc1nc2ccc(S(=O)(=O)N3CCCCC3)cc2s1 | -5.1 | -7.1 | -0.3 | 63.1* | 9.3 | · | 82.3* | 47.5 | 25.6
Cc1ccc(/C=C2\SC(=S)N(c3cccnc3)C2=O)cc1 | 10.3 | 1.3 | 6.6 | 54.1* | 8.2 | -6.1 | 23.7 | · | ·
Cc1cc(OCC(=O)Nc2ccc(S(=O)(=O)NC3=NCCCCC3)cc2)c(C(C)C)cc1Cl | 36.2 | 35.9 | 23.2 | 16.5 | 30.2 | -21.8 | · | · | ·
Cc1cccc(C)c1NC(=O)C(C)N (centres undefined) | -3.1 | 3.5 | 17.5 | 55.4* | 5.0 | · | 58.6* | 40.1 | 43.1
O=C1/C(=C/c2ccccn2)SC(=S)N1c1cccc(O)c1 | 22.9 | 23.0 | 2.9 | 81.3* | 8.9 | -8.9 | 73.6* | 79.5* | 51.4*
Cc1ccc(C2CCN(C(=S)Nc3cccc(C)c3)C2)cc1 (centres undefined) | 5.9 | 6.6 | 2.6 | 38.0 | 39.5 | -9.4 | · | · | ·
CN(C)c1ccc(C(=O)/C=C/c2ccccc2)cc1 | 16.3 | 20.6 | 4.7 | 52.5* | 4.9 | 7.1 | 72.2* | 42.9 | 39.9
S=c1[nH]nc(COc2ccccc2)n1/N=C/c1ccccc1Cl | 28.9 | 35.4 | 7.6 | 14.5 | 24.1 | -15.9 | · | · | ·
Cc1ccc(NS(=O)(=O)c2ccc3c(c2)NC(=O)CCS3)cc1C | -6.9 | 17.1 | 0.5 | 7.0 | 2.3 | 13.3 | · | · | ·
O=C(O)/C=C\C(=O)Nc1ccccc1C(=O)N1CCC(O)(c2ccc(Cl)cc2)CC1 | · | · | · | · | · | -6.0 | · | · | ·
SMILES | TIM10 inh | tim10-1 inh | SKKanGAS inh | NALP3 yeast inh | tim23-1 inh | PfHsp90 set2 | NALP3 yeast conf | Casp1 ASC ctr | NALP3 retest
CCN(C[C@H]1N[C@@](C)(C(=O)OC)[C@H]2C(=O)N(C)C(=O)[C@@H]12)C(=O)Nc1ccc(C(F)(F)F)cc1 | -4.4 | 7.5 | · | -5.2 | 8.2 | -1.0 | · | · | ·
Nc1ccc(-n2cc(-c3ccccc3)[nH]c2=S)cc1 | 21.4 | 36.6 | -2.2 | 22.2 | 32.9 | -6.3 | · | · | ·
O=C(Nc1ccccc1)C(=O)c1c[nH]c2ccccc12 | -21.1 | -27.0 | -14.0 | 57.6* | -4.1 | 9.9 | 75.4* | 42.2 | 49.7
Cc1cc(C)cc(-n2cc(C(=O)O)c(=O)cc2C)c1 | 15.6 | 11.4 | 3.6 | 21.0 | 3.9 | 10.5 | · | · | ·
COc1ccc2cc(CO)n(C)c2c1 | 3.3 | -0.3 | · | 8.1 | 13.2 | -1.6 | · | · | ·
Cc1ccc(Oc2nnc(-c3cccs3)c3ccccc23)cc1 | -5.2 | 14.4 | 3.1 | 5.1 | 14.5 | -12.7 | · | · | ·
N#CCc1ccc(NC(=O)c2ccc(S(=O)(=O)N3CCOCC3)cc2)cc1 | 8.3 | 0.0 | 30.0 | -3.7 | 0.7 | -1.4 | · | · | ·
CC(=O)c1cc(C)c(OC(=O)c2ccccc2)c(C)c1 | · | · | · | · | · | -4.6 | · | · | ·
CN(C)c1ncnc2sc(-c3ccccc3)cc12 | 13.6 | -18.4 | -1.0 | 65.4* | 44.7 | 3.6 | 75.4* | 44.1 | 36.5
CCOC(=O)Nc1ccc(S(=O)(=O)NC2CCCCC2)cc1 | -2.0 | -4.8 | -4.6 | 56.8* | 6.8 | 7.7 | 68.4* | · | ·
Cc1ccccc1OCCn1c(=S)[nH]c2ccccc21 | 31.9 | 22.9 | 6.5 | 53.1* | 40.5 | -23.2 | 78.9* | 66.7* | 41.9
CCCC1CCC(c2ccc(OCC)cc2)=CC1=O (centres undefined) | -12.9 | -4.9 | -5.7 | 51.7* | 8.8 | 15.8 | 62.2* | 40.2 | 49.5
Cc1c(C(=O)NCCC2=CCCCC2)oc2ccc(S(=O)(=O)N3CCOCC3)cc12 | 22.7 | 9.1 | · | 57.6* | 25.9 | · | 61.8* | 54.9* | 43.2
Cc1nc2sc(-c3ccccc3)cc2c(=O)n1-n1cccc1 | -4.4 | 3.9 | -7.7 | 51.9* | -2.9 | 14.4 | 70.8* | 57.5* | 43.8
COc1ccc(-c2nc(CSCC(=O)NC3CCCC3)c(C)o2)cc1OC | 7.5 | 19.2 | -2.6 | -7.7 | 8.9 | -2.8 | · | · | ·
Cc1cc(=O)oc2cc(OCc3ccc(C(=O)N4CCN(c5ccc([N+](=O)[O-])cc5)CC4)cc3)ccc12 | · | · | 21.8 | · | · | 6.1 | · | · | ·
C=CCNC(=S)NNc1nc2sc3c(c2c(=O)[nH]1)CC(C)(C)OC3 | -3.7 | -12.3 | -1.3 | 3.8 | -11.0 | 6.5 | · | · | ·
CCOc1ccc(C(=O)Nc2cc(-c3nc4ccccc4[nH]3)ccc2Cl)cc1[N+](=O)[O-] | 12.2 | 27.3 | 14.6 | 77.9* | 13.1 | -60.0 | 6.2 | · | ·
O=C(Nc1cccnc1Cl)c1cc2c(s1)-c1ccccc1OC2 | -12.0 | 12.6 | -10.0 | 30.3 | 14.5 | -16.4 | · | · | ·
